Source: PubChem BioAssay
Rows were chosen to be rich in hits. Some 11% of all compounds tested hit in one or more screens of this group.
NPR1 antag = antagonists of human natriuretic peptide receptor Npr1. 76,000 compounds, 1.6% hits. P16066. AID 1347048. HEK293 hNpr1 GloSensor cGMP, ANP-stimulated luminescence. Potency, µM (doses to about 46.3 µM), for inactives: top-dose activity change, negative = inhibition, actives largely listed as inhibitors; calls by dose curve; note: nearly all actives have a fitted effect of over 60% in size
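Compound pre-incubated 30 min at room temperature on GloSensor-loaded HEK293 cells stably carrying hNpr1 and the pGS-40F cGMP biosensor. Stimulation uses hNppA at 0.1 nM final; luminescence is taken at baseline and 20 min post-agonist.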
3T3 cytotox = kills NIH 3T3 cells | NIH 3T3 viability, CellTiter-Glo ATP luminescence, 48-72 h | Potency, µM (doses to about 96.7 µM), inactives show top-dose activity change, negative = cytotoxicity, usual class: inhibitors | 94,000 compounds, 4.3% hits | AID 1345082; note: nearly all actives have a fitted effect of over 55% in size
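Cytotoxicity was measured by CellTiter-Glo ATP luminescence after 48 or 72 h compound exposure at 37 °C. Mouse NIH 3T3 fibroblasts were seeded at 400 cells/well and dosed by 23 nL pin transfer.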
FLuc inh = blocks purified firefly luciferase enzyme activity. P08659. purified P. pyralis luciferase, luminescence, biochemical. 76,000 compounds, 2.5% hits. Potency, µM (titrated, usually from 115 µM), usual class: inhibitors; note: nearly all actives have a fitted effect of over 65% in size
Target sequence (P08659 whole entry, looked up): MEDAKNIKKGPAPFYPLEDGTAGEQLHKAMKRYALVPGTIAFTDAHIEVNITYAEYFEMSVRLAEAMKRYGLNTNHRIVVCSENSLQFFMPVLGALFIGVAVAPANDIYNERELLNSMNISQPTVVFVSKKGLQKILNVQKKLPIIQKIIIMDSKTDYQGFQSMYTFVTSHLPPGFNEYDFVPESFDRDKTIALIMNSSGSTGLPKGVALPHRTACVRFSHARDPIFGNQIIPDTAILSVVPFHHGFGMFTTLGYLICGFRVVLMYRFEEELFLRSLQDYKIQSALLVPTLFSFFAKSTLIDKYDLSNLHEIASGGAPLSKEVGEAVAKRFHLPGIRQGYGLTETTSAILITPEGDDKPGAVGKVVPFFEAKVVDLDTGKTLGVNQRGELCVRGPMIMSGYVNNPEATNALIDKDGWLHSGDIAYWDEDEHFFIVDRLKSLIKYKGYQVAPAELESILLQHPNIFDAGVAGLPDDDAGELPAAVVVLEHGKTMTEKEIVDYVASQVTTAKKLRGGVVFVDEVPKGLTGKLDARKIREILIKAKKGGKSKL
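Inhibitors were tested against purified firefly luciferase in a biochemical, low-substrate format (both substrates at 10uM) and luminescence measured with a CCD imager.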
HEK293 tox = kills HEK 293 cells; Potency, µM (doses to about 115 µM), inactives show at the highest dose activity change, negative = cytotoxicity, usual class: inhibitors; AID 1345083; 94,000 compounds, 6.6% hits; HEK 293 viability, ATP luminescence (CellTiter-Glo), 48-72 h; note: nearly all actives have a fitted effect of over 60% in size
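250 HEK 293 cells/well; compound by pintool; incubated 48 or 72 hr at 37 degree Celsius; CellTiter-Glo added, 10 min RT, luminescence imaged.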
An asterisk follows results filed as active; i = inactive; ? = inconclusive; / = no result shown; [ ] = dose if it differs, or a comment. Unless noted, calls come from the whole dose curve; as a rule, active = well fitted curve in the direction sought with a large enough effect; inconclusive = small, poorly fitted or top-dose-only effect, or another doubt; inactive = no such curve, though single readings can be large; an effect the other way counts as inactive or inconclusive. % is set by controls: 0 for no effect and ±100 for the full control effect; potency is the fitted concentration of half-maximal effect.

SMILES	NPR1 antag	3T3 cytotox	FLuc inh	HEK293 tox
CN1CCC2(C1)CN(Cc1ccccc1)c1ccc(C(=O)NC3CC3)cc12 (stereo not given)	9.9%[70.6 µM]	-25.8%[138 µM]	i	?
O=C1OCC2(CCN(Cc3ccc4c(c3)CCO4)C2)N1Cc1ccccc1 (stereo not given)	-10.3%[70.6 µM]	?	i	?
CC(=O)N1CCN(c2cc(-c3noc([C@@H]4CCCN4Cc4ccc(C(F)(F)F)cc4)n3)ccn2)CC1	-15.0%	-35.3%	i	28.2µM*
COc1cccc(-c2noc(COC(=O)C3=CN(C)S(=O)(=O)N=C3C)n2)c1	12.6µM*	?	?	?
COc1ccc(C(=O)NC2CCN(c3cc(-c4ccc(Cl)cc4)[nH]n3)CC2)c(C)c1	?	?	i	?
COc1nc2nc(CCc3ccccc3)n(C)c2cc1Nc1ccncn1	-4.4%[70.6 µM]	?	50.1µM*	-2.7%[172 µM]
C#CCNC(=O)C1CCCN1Cc1ccc(-c2cncnc2)cc1 (stereo not given)	/	-12.7%[138 µM]	/	-17.9%[172 µM]
O=C(NC1CC1)c1nc2cccnc2n(CCc2ccccc2)c1=O	/	-32.0%[138 µM]	/	56.2µM*
Cc1ccc(NC(=O)N2CCc3c(c4ccccc4n3CC3CC3)C2)cc1	-25.8%	25.1µM*	14.1µM*	?
COCCNC(=O)N1CCCC(c2noc(COc3ccccc3)n2)C1 (stereo not given)	-12.7%	-17.0%	i	-13.1%
COc1ccc(Nc2ccnc(N3CCC(C(=O)NCC(F)(F)F)CC3)n2)cc1	/	?	/	79.4µM*
COc1cccc(-c2nc(N3CCOCC3)cc3c2CN(C)C3=O)c1OC	4.5%[70.6 µM]	?	i	?
CC(C)C[C@@H]1N[C@H](C(=O)NC2CCCC2)Cc2c[nH]c3cccc1c23	-3.9%[70.6 µM]	50.1µM*	i	31.6µM*
O=C(c1ccc2nnc(-c3ccc(Cl)cc3)n2c1)N1CCN(Cc2ccccc2)CC1	/	28.2µM*	/	25.1µM*
O=C1Cc2c(-c3ccccc3Cl)n[nH]c2CN1Cc1ccccn1	3.7%[70.6 µM]	79.4µM*	i	-13.3%[172 µM]
CNC(=O)c1cc(C2CC2)nc2c1c(C1CCN(C(=O)CN(C)C)CC1)nn2C	/	-3.0%	/	0.0%
COCC1CN(C)CC12CCN(C(=O)Cc1ccc(OC)c(Cl)c1)CC2 (stereo not given)	0.4%	-21.9%	i	89.1µM*
COc1cccc(CNC(=O)C2CN(C3CCCCC3)C(=O)N2)c1 (stereo not given)	/	-8.8%[138 µM]	/	-12.4%[172 µM]
COc1ccc(Cn2c3c(c(=O)n2Cc2ccccc2)CCN(C(=O)c2cocn2)C3)cc1	7.9%	25.1µM*	i	i
COc1ncccc1-c1cnc2[nH]cc(CC(=O)Nc3cccnc3)c2c1	?	?	i	89.1µM*
CCc1[nH]c2ccc(CNC(=O)c3coc(CN4CCOCC4)c3)cc2c1C	1.8%	-13.3%	31.6µM*	-26.4%
Cn1cc(CC(=O)N2CCCc3ncc(C(=O)N4CCCC[C@@H]4Cc4ccccc4)cc32)c2ccccc21	-29.5%	?	i	39.8µM*
O=C(Cc1ccc2c(c1)OCCCO2)NC1CCCc2c1[nH]c1c(Cl)cccc21 (stereo not given)	-5.8%	?	i	?
CCNc1ncc(CN2CCCC(CCc3cccc(C(F)(F)F)c3)C2)cn1 (stereo not given)	-0.5%	?	i	?
Cc1cccc(OCC(=O)c2ccc3c(c2)N(C(C)C(=O)N2CCCC2)C(=O)CO3)c1C (stereo not given)	0.0%	-29.8%	?	44.7µM*
SMILES	NPR1 antag	3T3 cytotox	FLuc inh	HEK293 tox
O=C(N[C@@H]1CNC[C@H]1O)C1CCN(c2nc(-c3ccccc3)nc3c2CCC3)CC1	0.2%	-4.7%	i	?
O=C(c1ccccc1)N1CCC2(CC1)C(=NC1CCCCC1)NC(=O)N2c1cc(F)cc(F)c1	/	31.6µM*	/	-9.4%
Clc1ccc(-c2cnc3n2C[C@H](CNCc2cccnc2)OC3)cc1	-12.1%[70.6 µM]	?	i	?
COCCn1ccc2c(C3=CCOCC3)nc(-c3cccc(N[S+](C)(=O)[O-])c3)cc21	-2.7%[70.6 µM]	35.5µM*	i	?
CCCNC(=O)Cc1ccc(N(Cc2ccccc2)C(=O)c2ccco2)cc1	-0.6%	?	i	?
CN1C(=O)C2(CCN(Cc3ccc(C#N)cc3)C2)c2ccccc21 (stereo not given)	7.5%[70.6 µM]	?	i	?
